Source: PubChem BioAssay (several laboratories)
A selection: hits, their analogues and other compounds. The true share with any hit is near 2.8%.
TRPM1 prom inh = MITF TRPM1 promoter inhibition in SK-MEL-5 cells; 330,000 tested, 0.83% active; AID 488899; inhibition, % at 12.5 µM; SK-MEL-5 TRPM1 promoter luciferase, 24 h;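 active = mean inhibition across replicates of 60% or more, whatever share of single replicates reaches that level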
CF NFkB inh = blocks PAF-induced NF-kB reporter in cystic fibrosis cells; KKLEB NF-kB-GFP reporter, GFP fluorescence overnight; inhibition, % at 5 µM; 360,000 tested, 0.86% active;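 active = at least 50% inhibition at 5 µM, scaled per plate between neutral and stimulator controls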;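 note: PAF is a Pseudomonas aeruginosa culture filtrate used as stimulus; plate controls were PAF-stimulated DMSO wells for no effect and unstimulated DMSO wells for full effect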
KKLEB tox = counter-screen for CF NF-kB inhibitors: cytotoxicity; KKLEB CF airway cells viability, ATPlite luminescence, overnight; stronger effect = lower value; cells stimulated with P. aeruginosa culture filtrate; activity change (cytotoxicity), % at 5 µM; 360,000 tested, 0.36% active;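 active = corrected activity change at or below -50% at 5 µM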
Peg3 prom inh = reduces Peg3 promoter-driven luciferase expression in HeLa; inhibition, % at 20 µM; 360,000 tested, 1.7% active; HeLa PEG-Prom luciferase reporter, luminescence, overnight;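 active = inhibition of at least 50% at 20 µM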
HIF-2a inh = blocks HIF-2a reporter activity; AID 624352; inhibition, % at 18.8 µM; 786-0 RCC cells HIF-2a reporter, luciferase luminescence, overnight; 360,000 tested, 0.72% active;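 active = inhibition of the luminescence signal of 40% or more relative to plate controls, in a single-dose primary screen at 18.75 µM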
B2AR ag = agonists of human beta-2 adrenergic receptor inducing internalization. Am2.2-beta2AR cells, FAP receptor internalization, flow cytometry. response, % (test concentration not listed). 340,000 tested, 0.43% active;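 active = response above a set limit, near 3 SD of response in nonfluorescent compounds, cut at about 42% in these data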
Target sequence (P07550 whole entry, looked up): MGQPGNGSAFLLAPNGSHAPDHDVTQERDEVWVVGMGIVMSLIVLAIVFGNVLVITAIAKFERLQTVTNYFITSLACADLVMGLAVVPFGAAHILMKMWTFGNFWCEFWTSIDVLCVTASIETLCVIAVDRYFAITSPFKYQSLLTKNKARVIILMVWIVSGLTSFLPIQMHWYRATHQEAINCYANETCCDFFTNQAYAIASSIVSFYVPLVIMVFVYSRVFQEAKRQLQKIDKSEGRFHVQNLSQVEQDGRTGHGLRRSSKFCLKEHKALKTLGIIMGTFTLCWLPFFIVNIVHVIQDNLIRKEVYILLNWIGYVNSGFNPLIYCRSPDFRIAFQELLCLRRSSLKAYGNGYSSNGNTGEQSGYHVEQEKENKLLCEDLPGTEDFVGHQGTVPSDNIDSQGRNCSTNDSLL
* marks the source's active call; other numbers are inactive results.

Screening CCCC(O)(c1ccc(OC)cc1)C(CN1CCOCC1)c1ccc(Cl)cc1 (stereo unspecified) returned TRPM1 prom inh 5.2, CF NFkB inh -0.5, KKLEB tox 12.5, Peg3 prom inh 42.4, HIF-2a inh 2.9 and B2AR ag 2.9.
`COc1ccc(-c2csc(NC(=O)c3cccc(N4C(=O)CCC4=O)c3)n2)cc1C` gave TRPM1 prom inh -5.0, CF NFkB inh -16.6, KKLEB tox 4.8, Peg3 prom inh -13.3, HIF-2a inh -12.1 and B2AR ag 4.5.
COC(=O)c1ccc2c(c1O)C(=O)c1ccccc1C2=O was read as TRPM1 prom inh 97.1*, CF NFkB inh 46.5, KKLEB tox 11.3, Peg3 prom inh -133.6, HIF-2a inh -152.8 and B2AR ag 3.2.
For CCCCn1nnnc1C(c1cc2ccccc2o1)N(C)Cc1ccccc1 (stereo unspecified) the results were HIF-2a inh -1.9.
For COC(=O)c1c[nH]c2c1-c1cc(C(=O)OCc3ccccc3)n(S(=O)(=O)c3ccc(C)cc3)c1C(=O)C2=O the results were TRPM1 prom inh 112.0*, CF NFkB inh 85.7*, KKLEB tox -20.6, Peg3 prom inh 81.9*, HIF-2a inh 7.9 and B2AR ag -6.8.
Screening CCCc1ccc(C(C)NC(=S)NCc2ccc(F)cc2)cc1 (stereo unspecified) returned TRPM1 prom inh 10.3, CF NFkB inh -9.7, KKLEB tox 2.7, Peg3 prom inh 31.9, HIF-2a inh 17.1 and B2AR ag -0.4.
CCOC(=O)N1CCN(C(=O)c2ccc3c(c2)sc2nc(-c4ccc(OC)cc4)cn23)CC1 was read as TRPM1 prom inh -16.6, CF NFkB inh 8.1, KKLEB tox -7.0, Peg3 prom inh -67.5, HIF-2a inh -148.1 and B2AR ag 4.5.
Screening COc1ccc(C(C)(NC(C)=O)c2nc(-c3ccccc3OC)cs2)cc1 (stereo unspecified) returned CF NFkB inh 3.2, KKLEB tox -7.2, Peg3 prom inh 11.7 and HIF-2a inh 5.5.
`O=C(c1ccc(OC2CCN(Cc3cccc(F)c3)CC2)cc1)N1CCCCC1` gave TRPM1 prom inh 5.9, CF NFkB inh 5.9, KKLEB tox -6.3, Peg3 prom inh 0.6, HIF-2a inh 12.5 and B2AR ag 3.5.
Screening CC(C)N(CC(=O)Nc1ccc(Cl)cc1C(F)(F)F)C(=O)CCl returned TRPM1 prom inh 9.6, CF NFkB inh 2.3, KKLEB tox -19.9, Peg3 prom inh 64.9*, HIF-2a inh 18.2 and B2AR ag 13.1.
For COc1ccccc1C(=O)NCCC(=O)Nc1nc2ccccc2[nH]1 the results were TRPM1 prom inh 13.7, CF NFkB inh 27.9, KKLEB tox -3.5, Peg3 prom inh -29.7, HIF-2a inh -17.3 and B2AR ag -14.2.
For O=C(c1cccc(C(=O)N2CCN(Cc3ccccc3)CC2)c1)N1CCN(Cc2ccccc2)CC1 the results were TRPM1 prom inh 11.0, CF NFkB inh -8.8, KKLEB tox 12.5, Peg3 prom inh 2.6, HIF-2a inh -4.8 and B2AR ag -5.8.
`O=C(/C=C/c1cccc([N+](=O)[O-])c1)c1cccs1` gave TRPM1 prom inh 79.9*, CF NFkB inh 44.4, KKLEB tox -0.8, Peg3 prom inh 98.7*, HIF-2a inh -3.2 and B2AR ag 14.8.
`COC(=O)c1cccc2c1-c1ccccc1/C2=N/O` gave TRPM1 prom inh -9.2, CF NFkB inh 72.5*, KKLEB tox -15.1, Peg3 prom inh 12.1, HIF-2a inh 32.2 and B2AR ag 13.6.
Screening CC(C)=CCC[C@H](C)C[C@@H]1CC2=C(C(=O)OC(C)(C)O2)[C@H](c2ccc(F)cc2)O1 returned CF NFkB inh 15.7, KKLEB tox -10.8, Peg3 prom inh -4.4 and HIF-2a inh 6.0.
For O=C1NC[C@H](CCCCN2CCN(Cc3ccccc3)C(=O)C2=O)N(CCc2ccc(O)cc2)C1=O the results were HIF-2a inh 1.7.
For COC1=C(c2ccccc2)C(=O)c2ccccc2C1=O the results were TRPM1 prom inh 75.1*, CF NFkB inh -41.9, KKLEB tox 23.2, Peg3 prom inh 9.9, HIF-2a inh 4.3 and B2AR ag 11.5.
Screening NC(Cc1ccc(C(F)(F)F)cc1)c1csc(NC(=O)Nc2ccccc2Cc2ccccc2)n1 (stereo unspecified) returned CF NFkB inh 92.1*, KKLEB tox -92.4*, Peg3 prom inh 118.3* and HIF-2a inh 3.0.
COc1cccc(Nc2nc(C(N)Cc3ccc(Cl)cc3)cs2)n1 (stereo unspecified) was read as CF NFkB inh 15.3, KKLEB tox -13.6, Peg3 prom inh 98.6* and HIF-2a inh 12.0.
COc1ccccc1-c1cccc2nccn12 was read as CF NFkB inh 8.4, KKLEB tox 0.4, Peg3 prom inh -24.4 and HIF-2a inh -14.9.
CCOc1ccc(NC(=O)CN(C)C(=O)c2cc3c(s2)CCC3)cc1OCC was read as CF NFkB inh -0.6, KKLEB tox 1.8, Peg3 prom inh 19.6 and HIF-2a inh 19.3.
`CCOc1ccccc1C(=O)N(Cc1ccccc1)Cc1cc2cc3c(cc2[nH]c1=O)OCCO3` gave TRPM1 prom inh 6.2, CF NFkB inh 48.3, KKLEB tox -61.8*, Peg3 prom inh 61.3*, HIF-2a inh 1.7 and B2AR ag 14.3.
Screening Cc1ccc2nc3c(cc(C(=O)NCc4ccccc4)c(=N)n3CCCn3ccnc3)c(=O)n2c1 returned TRPM1 prom inh -11.4, CF NFkB inh -22.0, KKLEB tox 7.2, Peg3 prom inh 54.4*, HIF-2a inh 16.0 and B2AR ag 17.4.
CCOC(=O)c1ccccc1NC(=O)COc1ccccc1 was read as TRPM1 prom inh -3.8, CF NFkB inh -2.7, KKLEB tox 9.1, Peg3 prom inh 68.3*, HIF-2a inh -4.9 and B2AR ag 6.7.
`CN(C)CCNC(=O)c1ccc(COc2ccc(Cl)cc2Cl)cc1` gave TRPM1 prom inh 17.4, CF NFkB inh 26.3, KKLEB tox -27.7, Peg3 prom inh 53.6*, HIF-2a inh -72.6 and B2AR ag 27.4.
Cc1cccc(C)c1NC(=O)C1(C)CSCC(=O)N1CCCn1ccnc1 (stereo unspecified) was read as HIF-2a inh 7.3.
Screening CCOc1ccc(C(=O)N2CCCC2)cc1 returned TRPM1 prom inh 2.5, CF NFkB inh -4.2, KKLEB tox 4.8, Peg3 prom inh -4.5, HIF-2a inh -21.6 and B2AR ag -3.0.
CC(C)(C)c1nn(-c2ccccc2)c2[nH]c(=O)c(CNCc3ccc4c(c3)OCO4)cc12 was read as TRPM1 prom inh 66.5*, CF NFkB inh -21.3, KKLEB tox -14.4, Peg3 prom inh 29.8, HIF-2a inh 23.6 and B2AR ag -9.6.
For Cc1cn([C@@H](CCCCNC(=O)OC(C)(C)C)C(=O)NCCCCCCCCCCC(=O)N2CCN(C(=O)OC(C)(C)C)CC2)nn1 the results were TRPM1 prom inh 65.2*, CF NFkB inh 4.9, KKLEB tox -3.6, Peg3 prom inh 84.5*, HIF-2a inh 4.8 and B2AR ag 20.6.
